“And” between values parts separate entries of the source, which are not always exact repeats. Identical values can stand only once. Inconclusive results are not listed. Entries that show only a call come without a potency. The source made the active and inactive calls. Calls come from the whole dose curve; as a rule, active = well fitted curve in the direction sought with a large enough effect in the repeat runs; inconclusive = weak or mixed curves; inactive = no such curve, though single readings can be large; an effect the other way counts as inactive or inconclusive.
Molecular target: Cytochrome P450 1A2 (Homo sapiens) (UniProt P05177)
Sequence (P05177 whole entry, looked up): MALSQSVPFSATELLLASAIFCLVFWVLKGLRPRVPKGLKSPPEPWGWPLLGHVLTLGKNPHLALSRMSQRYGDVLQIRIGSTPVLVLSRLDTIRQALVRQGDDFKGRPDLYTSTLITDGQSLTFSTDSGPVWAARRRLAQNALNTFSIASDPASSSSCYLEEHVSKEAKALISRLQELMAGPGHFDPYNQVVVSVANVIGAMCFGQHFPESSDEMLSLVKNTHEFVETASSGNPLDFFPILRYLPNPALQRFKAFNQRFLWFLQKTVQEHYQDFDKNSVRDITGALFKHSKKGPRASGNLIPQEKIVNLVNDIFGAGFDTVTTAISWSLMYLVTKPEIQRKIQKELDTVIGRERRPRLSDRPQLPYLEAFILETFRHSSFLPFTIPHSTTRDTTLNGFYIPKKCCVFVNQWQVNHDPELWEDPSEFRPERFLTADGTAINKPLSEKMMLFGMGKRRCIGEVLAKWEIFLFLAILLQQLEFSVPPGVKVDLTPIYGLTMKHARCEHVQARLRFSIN
Test: Cytochrome P450 Family 1 Subfamily A Member 2 (CYP1A2) small molecule antagonists: luciferase reporter qHTS assay (AID 1671199)
Conditions: P450-Glo CYP1A2 enzyme, luciferin luminescence, 1 h; series mostly up to 115 µM
How it was run: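 Human CYP1A2 activity measured with a P450-Glo proluciferin substrate; compounds in DMSO preincubated 10 min at room temperature with enzyme-substrate mix, then NADPH regeneration system added for 1 h. Luciferin detection reagent, 20 min, luminescence read.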
Note: nearly all actives have a fitted effect of over 50% in size.
Potency is the fitted concentration of half-maximal effect.

Row | SMILES | Potency
1 | OC(c1ccc(Cl)cc1)(c1ccc(Cl)cc1)c1cccnc1 | 35.6 µM (active)
2 | [CH3][Sn]([CH3])([Cl])[Cl] | inactive
3 | CC(O)(CS(=O)(=O)c1ccc(F)cc1)C(=O)Nc1ccc(C#N)c(C(F)(F)F)c1 (configuration not stated) | inactive
4 | CCCCCCCCCCOC(=O)c1ccccc1C(=O)OCCCCCCCCCC | inactive
5 | N#Cc1ccc(Cl)cc1 | inactive
6 | CCOP(=S)(OCC)SCn1nnc2ccccc2c1=O | 35.6 µM (active)
7 | O=C(CCl)c1ccc(Cl)cc1Cl | 35.4 µM (active) and 12.9 µM (active)
8 | Sc1ccccc1Cl | inactive
9 | CC(c1ccc(O)cc1)(c1ccc(O)cc1)c1ccc(O)cc1 | inactive
10 | Cc1ccccc1CCl | inactive
11 | O=C(Nc1ccccc1)Nc1ccnc(Cl)c1 | 20 µM (active)
12 | O=[N+]([O-])C(Br)(CO)CO | 17.8 µM (active)
13 | COc1nn(CSP(=S)(OC)OC)c(=O)s1 | 7.96 µM (active)
14 | CC(=O)CCC(C)=O | inactive
15 | COP(=S)(OC)Oc1ccc([N+](=O)[O-])cc1Cl | 22.4 µM (active)
16 | C[C@H]1CNCCc2ccc(Cl)cc21 | inactive
17 | O=C(O)C(F)(F)C(F)(F)C(F)(F)C(F)(F)C(F)(F)C(F)(F)C(F)(F)C(F)(F)C(F)(F)C(F)(F)F | inactive

Row | SMILES | Potency
18 | c1ccc(CN2CCNCC2)cc1 | inactive
19 | O=C(Nc1ccccc1)Nc1cnns1 | 3.56 µM (active)
20 | CO/C=C(/C(=O)OC)c1ccccc1COc1cccc(C(F)(F)F)n1 | 35.5 µM (active)
21 | CNC(C)Cc1ccccc1OC (configuration not stated) | inactive
22 | CC(C)=CCOc1c2occc2cc2ccc(=O)oc12 | 0.229 µM (active)
23 | O=S1(=O)OC(c2cc(Br)c(O)c(Br)c2)(c2cc(Br)c(O)c(Br)c2)c2ccccc21 | 32.6 µM (active)
24 | CN1C(=O)NC(=O)C(C)(C2=CCCCC2)C1=O (configuration not stated) | inactive
25 | ClCCCCBr | inactive
26 | Cc1ccccc1C(=O)Nc1cccc(OC(C)C)c1 | 5.64 µM (active)
27 | COc1ccc(-c2ccccc2)cc1NNC(=O)OC(C)C | 5.88 µM (active)
28 | Cl/C=C\Cl | inactive
29 | O=C(O)C(F)(F)C(F)(F)C(F)(F)C(F)(F)C(F)(F)C(F)(F)C(F)(F)C(F)(F)C(F)(F)F | inactive
30 | ClCc1cccc(Cl)c1 | inactive
31 | CC(C)(C)c1cc([N+](=O)[O-])cc([N+](=O)[O-])c1O | 56.2 µM (active)
32 | CCCCCCC#N | 38.7 µM (active)
33 | S=C=NCc1ccccc1 | 28.6 µM (active)
34 | CC(C)(OO)c1ccccc1 | 25.2 µM (active)

Molecular target: Voltage-gated inwardly rectifying potassium channel KCNH2 (Homo sapiens) (UniProt Q12809)
Sequence (Q12809 whole entry, looked up): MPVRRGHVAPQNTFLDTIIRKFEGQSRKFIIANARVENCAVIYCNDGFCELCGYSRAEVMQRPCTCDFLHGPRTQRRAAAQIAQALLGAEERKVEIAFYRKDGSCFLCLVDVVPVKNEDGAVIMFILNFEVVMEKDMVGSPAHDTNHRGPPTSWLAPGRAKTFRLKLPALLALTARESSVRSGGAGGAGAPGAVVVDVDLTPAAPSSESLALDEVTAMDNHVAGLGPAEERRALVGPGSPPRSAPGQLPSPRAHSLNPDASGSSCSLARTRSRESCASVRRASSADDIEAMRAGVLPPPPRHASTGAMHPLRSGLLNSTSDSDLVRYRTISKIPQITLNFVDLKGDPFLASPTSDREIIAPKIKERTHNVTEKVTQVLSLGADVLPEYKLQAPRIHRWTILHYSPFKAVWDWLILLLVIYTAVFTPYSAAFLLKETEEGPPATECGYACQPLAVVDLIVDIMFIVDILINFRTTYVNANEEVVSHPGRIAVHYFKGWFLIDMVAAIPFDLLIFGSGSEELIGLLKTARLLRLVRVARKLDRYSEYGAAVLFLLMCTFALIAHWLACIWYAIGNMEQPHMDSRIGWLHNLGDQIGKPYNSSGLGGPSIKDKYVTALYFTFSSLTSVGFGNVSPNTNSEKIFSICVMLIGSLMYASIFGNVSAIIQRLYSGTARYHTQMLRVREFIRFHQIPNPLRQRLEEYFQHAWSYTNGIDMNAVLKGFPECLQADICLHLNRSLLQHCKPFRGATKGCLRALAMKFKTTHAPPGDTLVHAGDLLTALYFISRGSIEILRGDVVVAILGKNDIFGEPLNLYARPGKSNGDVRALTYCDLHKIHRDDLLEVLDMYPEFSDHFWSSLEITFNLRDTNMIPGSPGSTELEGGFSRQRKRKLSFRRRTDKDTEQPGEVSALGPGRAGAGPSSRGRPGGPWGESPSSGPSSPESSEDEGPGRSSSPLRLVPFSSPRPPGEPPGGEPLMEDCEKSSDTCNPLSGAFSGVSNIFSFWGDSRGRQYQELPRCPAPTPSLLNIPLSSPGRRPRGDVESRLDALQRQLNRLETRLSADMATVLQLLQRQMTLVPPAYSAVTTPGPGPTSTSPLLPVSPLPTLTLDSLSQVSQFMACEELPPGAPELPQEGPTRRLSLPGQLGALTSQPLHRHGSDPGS
Test: Human Ether-a-go-go-Related Gene (hERG) channel small molecule antagonists: fluorescence cell-based qHTS assay (AID 1671200)
Conditions: hERG-U2OS cells, FluxOR thallium flux fluorescence; series mostly up to 76.8 µM
How it was run: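 First, 1000 cells per well are seeded and cultured overnight at 37 C. Next, FluxOR II dye is loaded for 1 h at room temperature, protected from light. After 10 more minutes, stimulus is added and fluorescence is read.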

Row | SMILES | Potency
35 | OC(c1ccc(Cl)cc1)(c1ccc(Cl)cc1)c1cccnc1 | 34.7 µM (active)
36 | [CH3][Sn]([CH3])([Cl])[Cl] | inactive
37 | CC(O)(CS(=O)(=O)c1ccc(F)cc1)C(=O)Nc1ccc(C#N)c(C(F)(F)F)c1 (configuration not stated) | inactive
38 | CCCCCCCCCCOC(=O)c1ccccc1C(=O)OCCCCCCCCCC | inactive
39 | N#Cc1ccc(Cl)cc1 | inactive
40 | CCOP(=S)(OCC)SCn1nnc2ccccc2c1=O | inactive
41 | O=C(CCl)c1ccc(Cl)cc1Cl | inactive
42 | Sc1ccccc1Cl | inactive
43 | CC(c1ccc(O)cc1)(c1ccc(O)cc1)c1ccc(O)cc1 | inactive
44 | Cc1ccccc1CCl | inactive
45 | O=C(Nc1ccccc1)Nc1ccnc(Cl)c1 | inactive
46 | O=[N+]([O-])C(Br)(CO)CO | inactive
47 | COc1nn(CSP(=S)(OC)OC)c(=O)s1 | inactive
48 | CC(=O)CCC(C)=O | inactive
49 | COP(=S)(OC)Oc1ccc([N+](=O)[O-])cc1Cl | inactive
50 | C[C@H]1CNCCc2ccc(Cl)cc21 | inactive
51 | O=C(O)C(F)(F)C(F)(F)C(F)(F)C(F)(F)C(F)(F)C(F)(F)C(F)(F)C(F)(F)C(F)(F)C(F)(F)F | inactive

Row | SMILES | Potency
52 | c1ccc(CN2CCNCC2)cc1 | inactive
53 | O=C(Nc1ccccc1)Nc1cnns1 | inactive
54 | CO/C=C(/C(=O)OC)c1ccccc1COc1cccc(C(F)(F)F)n1 | inactive
55 | CNC(C)Cc1ccccc1OC (configuration not stated) | inactive
56 | CC(C)=CCOc1c2occc2cc2ccc(=O)oc12 | inactive
57 | O=S1(=O)OC(c2cc(Br)c(O)c(Br)c2)(c2cc(Br)c(O)c(Br)c2)c2ccccc21 | inactive
58 | CN1C(=O)NC(=O)C(C)(C2=CCCCC2)C1=O (configuration not stated) | inactive
59 | ClCCCCBr | inactive
60 | Cc1ccccc1C(=O)Nc1cccc(OC(C)C)c1 | inactive
61 | COc1ccc(-c2ccccc2)cc1NNC(=O)OC(C)C | inactive
62 | Cl/C=C\Cl | inactive
63 | O=C(O)C(F)(F)C(F)(F)C(F)(F)C(F)(F)C(F)(F)C(F)(F)C(F)(F)C(F)(F)C(F)(F)F | inactive
64 | ClCc1cccc(Cl)c1 | inactive
65 | CC(C)(C)c1cc([N+](=O)[O-])cc([N+](=O)[O-])c1O | inactive
66 | CCCCCCC#N | inactive
67 | S=C=NCc1ccccc1 | inactive
68 | CC(C)(OO)c1ccccc1 | inactive

Molecular target: Cytochrome P450 3A4 (Homo sapiens) (UniProt P08684)
Sequence (P08684 whole entry, looked up): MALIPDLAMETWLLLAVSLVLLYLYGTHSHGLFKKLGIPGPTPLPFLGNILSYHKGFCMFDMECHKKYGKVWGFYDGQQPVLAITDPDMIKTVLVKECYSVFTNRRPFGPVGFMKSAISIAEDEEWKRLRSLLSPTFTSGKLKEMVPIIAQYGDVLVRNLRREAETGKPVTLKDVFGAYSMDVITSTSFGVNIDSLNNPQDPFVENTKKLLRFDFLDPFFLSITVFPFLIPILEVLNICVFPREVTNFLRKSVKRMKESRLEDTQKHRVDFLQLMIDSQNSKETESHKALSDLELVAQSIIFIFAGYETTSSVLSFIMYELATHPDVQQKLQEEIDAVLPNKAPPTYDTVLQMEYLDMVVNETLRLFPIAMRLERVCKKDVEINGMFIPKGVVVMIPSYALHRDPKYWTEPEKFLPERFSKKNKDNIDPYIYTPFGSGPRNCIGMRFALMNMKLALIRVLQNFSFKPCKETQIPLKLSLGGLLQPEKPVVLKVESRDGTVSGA
Test: Cytochrome P450 Family 3 Subfamily A Member 4 (CYP3A4) small molecule antagonists: luciferase reporter qHTS assay (AID 1671201)
Conditions: P450-Glo CYP3A4 enzyme, luciferin luminescence, 1 h; series mostly up to 115 µM
How it was run: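 Enzyme and proluciferin substrate are mixed with test chemicals for 10 min, then NADPH regeneration system drives turnover for 1 h at room temperature. A detection reagent halts the reaction; luminescence after 20 min gives relative activity.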

Row | SMILES | Potency
69 | OC(c1ccc(Cl)cc1)(c1ccc(Cl)cc1)c1cccnc1 | 2.24 µM (active)
70 | [CH3][Sn]([CH3])([Cl])[Cl] | inactive
71 | CC(O)(CS(=O)(=O)c1ccc(F)cc1)C(=O)Nc1ccc(C#N)c(C(F)(F)F)c1 (configuration not stated) | 2.33 µM (active)
72 | CCCCCCCCCCOC(=O)c1ccccc1C(=O)OCCCCCCCCCC | inactive
73 | N#Cc1ccc(Cl)cc1 | inactive
74 | CCOP(=S)(OCC)SCn1nnc2ccccc2c1=O | 1.59 µM (active)
75 | O=C(CCl)c1ccc(Cl)cc1Cl | inactive
76 | Sc1ccccc1Cl | inactive
77 | CC(c1ccc(O)cc1)(c1ccc(O)cc1)c1ccc(O)cc1 | 31.7 µM (active)
78 | Cc1ccccc1CCl | inactive
79 | O=[N+]([O-])C(Br)(CO)CO | inactive
80 | CC(=O)CCC(C)=O | inactive
81 | COP(=S)(OC)Oc1ccc([N+](=O)[O-])cc1Cl | 6.33 µM (active)
82 | C[C@H]1CNCCc2ccc(Cl)cc21 | inactive
83 | O=C(O)C(F)(F)C(F)(F)C(F)(F)C(F)(F)C(F)(F)C(F)(F)C(F)(F)C(F)(F)C(F)(F)C(F)(F)F | inactive
84 | c1ccc(CN2CCNCC2)cc1 | inactive
85 | O=C(Nc1ccccc1)Nc1cnns1 | 3.56 µM (active)
86 | CO/C=C(/C(=O)OC)c1ccccc1COc1cccc(C(F)(F)F)n1 | inactive
87 | CNC(C)Cc1ccccc1OC (configuration not stated) | inactive
88 | CN1C(=O)NC(=O)C(C)(C2=CCCCC2)C1=O (configuration not stated) | inactive
89 | ClCCCCBr | inactive
90 | Cc1ccccc1C(=O)Nc1cccc(OC(C)C)c1 | inactive
91 | COc1ccc(-c2ccccc2)cc1NNC(=O)OC(C)C | 1.04 µM (active)
92 | Cl/C=C\Cl | inactive
93 | O=C(O)C(F)(F)C(F)(F)C(F)(F)C(F)(F)C(F)(F)C(F)(F)C(F)(F)C(F)(F)C(F)(F)F | inactive
94 | ClCc1cccc(Cl)c1 | inactive
95 | CC(C)(C)c1cc([N+](=O)[O-])cc([N+](=O)[O-])c1O | inactive
96 | CCCCCCC#N | inactive
97 | S=C=NCc1ccccc1 | 20.2 µM (active)

— PubChem BioAssay (Tox21)
